The source of these data is PubChem BioAssay AID894 (National Center for Advancing Translational Sciences (NCATS), 2007).

Several values for one entry are separate records, joined by “and”; a condition that tells them apart may be missing. Equal values may be shown once. The campaign covered roughly 150,000 compounds. About 6,500 (4.3%) were called active. Not shown: some 12% with an inconclusive outcome. The full list was thinned out, with actives kept by preference. Where a structure was tested more than once in an assay, its records may differ in their call. A number with no mark means an inactive call. The call rests on the fitted dose curve; in most records, active means well fitted inhibition curve with a large enough effect (not every such curve was filed as active); inconclusive means small, poorly fitted or top-dose-only effect, or another doubt; inactive means no such curve, though single readings can be large or run the other way.
On the % scale 0 is the no-effect control and ±100 the full control effect; potency means the concentration at half of the fitted maximal effect.

The target in the test is 15-hydroxyprostaglandin dehydrogenase [NAD(+)] (Homo sapiens) (UniProt P15428). As to the kind of experiment: qHTS Assay for Inhibitors of HPGD (15-Hydroxyprostaglandin Dehydrogenase). The following applies: purified HPGD, NADH fluorescence kinetic, PGE2 substrate; activity change, negative = inhibition: stronger effect = lower value. An outline of the steps: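 20 nM HPGD preincubated 15 min at room temperature with compound in 50 mM Tris-HCl pH 8, 0.01% Tween 20. Started with 1 mM NAD+ and 30 uM prostaglandin E2; NADH fluorescence (360/450 nm) read 5 times over 30-s intervals, last minus first.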
Sequence of 15-hydroxyprostaglandin dehydrogenase [NAD(+)] (Homo sapiens) (P15428 whole entry, looked up): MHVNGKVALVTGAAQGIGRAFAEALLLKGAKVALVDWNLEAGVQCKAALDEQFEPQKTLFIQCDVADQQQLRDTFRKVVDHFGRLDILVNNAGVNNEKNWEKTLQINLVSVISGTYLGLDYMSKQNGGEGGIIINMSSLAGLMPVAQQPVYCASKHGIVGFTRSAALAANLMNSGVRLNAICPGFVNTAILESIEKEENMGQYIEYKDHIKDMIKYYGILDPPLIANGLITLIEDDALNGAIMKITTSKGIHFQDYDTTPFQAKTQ
Background: Quantitative high-throughput screening tests each substance at several concentrations.
In the case of `O=C(COc1ccccc1)N1CCc2ccccc2C1`, the activity change, negative = inhibition was -7.89%.
`O=C(c1ccccc1-c1ccccc1)N1CCOCC1`: the activity change, negative = inhibition was -1.91%.
On the same count and under the same terms, the result for `COc1ccc(OC(C)C(=O)NCCc2nc3ccccc3[nH]2)cc1` (centres undefined) reads -0.239%; that for `COc1ccccc1-c1cc(C(=O)NCCCn2ccnc2)no1`, -21.8%.
For `O=C(Oc1ccccc1C(=S)N1CCCCC1)c1cc([N+](=O)[O-])cc([N+](=O)[O-])c1`, the Potency is 14.1 µM (active).
Regarding `S=C1Nc2cc(Cl)ccc2Sc2ccccc21`, the activity change, negative = inhibition was -14%.
With `COC(=O)CCCC1=CC2=CC(=O)C(C)(OC(=O)c3cccs3)C(=O)C2=CN1c1ccc(CO)cc1` (centres undefined), the activity change, negative = inhibition is -7.14%.
The same measure, in the same setting: the result for `Cc1nnc(SCC(=O)Nn2cnnc2)s1` reads -0.465%; that for `COc1cc(SC)ccc1C(=O)NCCOc1ccccc1Cl`, -18.8%; that for `CCOC(=O)C1=NO[C@@]2(C=C(Br)C(=O)[C@H]3O[C@H]32)C1`, -23%.
Consider `Cc1ccc(N(Cc2cc3ccccc3[nH]c2=O)C(=O)c2cccs2)cc1`, for which the activity change, negative = inhibition was -11%.
Same read-out and setting: the result for `Cc1ccc(C(=O)N/C(=C/c2cccnc2)C(=O)O)cc1` reads -13.7%; that for `O=C(Nc1ccccc1Cc1ccccc1)c1ccc2c(c1)SC1=NS(=O)(=O)CCN12`, -2.73%; that for `COc1ccc(-n2nnc3c(=O)n(CC(=O)N4CCC(Cc5ccccc5)CC4)cnc32)cc1`, -23.8%.
On the same count and under the same terms, the result for `O=C(Nc1ccccc1)Nc1ccccc1C(=O)NCc1ccco1` reads -6.05%.
Take `CCC(C)(C)C1CCC(=NNC(=O)c2ccc(Br)o2)CC1` (centres undefined): the activity change, negative = inhibition was -9.21%.
For `COC(=O)c1cn(-c2ccccc2)nc1-c1cccnc1`, the activity change, negative = inhibition was -1.05%.
As for `COC(=O)c1ccc(NCC(=O)c2ccccc2)cc1`, the Potency is 17.8 µM (active).
As to `C/C(CCC(=O)OC[C@H]1O[C@H](C#Cc2ccccc2)C=C[C@@H]1Oc1ccc(C)cc1)=N\OC[C@@H](O)[C@H]1O[C@@H]2OC(C)(C)O[C@@H]2[C@H]1O`, the activity change, negative = inhibition is -19.5%.
The same measure, in the same setting: for `CCCNC(=O)NC(=O)COC(=O)CC(NC(N)=O)c1ccc(Cl)cc1` (centres undefined) the value was -4.57%; for `O=[N+]([O-])c1cc(S(=O)(=O)N2CCCC2)ccc1NN=C1CCCC1`, -4.68%.
`CCOC(=O)c1c(C)[nH]c(C(=O)COc2ccc3c(c2)OCO3)c1C`: the activity change, negative = inhibition is -6.28%.
Turning to `Cc1ccccc1N/N=C/c1ccc(N2CCOCC2)cc1`, the Potency was 28.2 µM (active).
As for `CCCCN1C(=O)CCC(C(=O)O)C1c1ccc(OC)cc1` (centres undefined), the activity change, negative = inhibition is -3.29%.
For `CCn1c(=O)cc(SCC(=O)NCCC2=CCCCC2)c2ccccc21`, the Potency is 7.08 µM (active).
For the compound `CC(C)c1ccc(N2CCN(C(=O)c3ccccc3NC(=O)/C=C(\C(=O)O)c3ccccc3)CC2)cc1`, the Potency is 35.5 µM (active).
On to `COCCn1c(=S)[nH]c2cc(C(=O)NCCc3ccc(OC)c(OC)c3)ccc2c1=O`, for which the activity change, negative = inhibition is -4.68%.
With `COC(=O)c1ccccc1NS(=O)(=O)c1ccc2[nH]c(=O)[nH]c2c1`, the activity change, negative = inhibition is -11.9%.
Take `O=C(O)Cc1ccc(NC(=O)c2cccs2)cc1`: the activity change, negative = inhibition is -5.78%.
For `CCNc1nc(NC(C)C)nc(N2CC(=O)N(CC(=O)OCC)C2=N)n1`, the activity change, negative = inhibition is -1.19%.
The same measure, in the same setting: for `Cc1ccccc1Nc1nc(N)nc(CSc2ccccc2)n1` the value was -2.99%; for `CCOc1ccc2cc(C#N)c(SCC(=O)OC)nc2c1`, -15%; for `Cc1nc(SCC(=O)c2ccccc2)c([N+](=O)[O-])[nH]1`, -5.29%.
As for `CC1(OC(=O)c2ccc(Cl)nc2)C(=O)Cc2cc(-c3ccsc3)ncc2C1=O` (centres undefined), the activity change, negative = inhibition was 2.16%.
On to `CCCC(=O)n1nc(-c2ccccc2)nc1N`, for which the activity change, negative = inhibition was -7.53%.
Same read-out and setting: the result for `Cc1ccc(C(C)C)cc1OCCN1CCCC1` reads 7.86%.
`CC(Oc1ccc(Cl)cc1Cl)C(=O)/C=C/N(C)C` (centres undefined): the Potency is 22.4 µM (active).
As to `C[C@H]1Cc2c(-c3ccccc3)nc3c(c2CO1)CN(C(=O)C1CC1)CC3`, the activity change, negative = inhibition was -5.41%.
Same read-out and setting: the result for `CSCCC(Nc1ccc(S(=O)(=O)N2CCOCC2)cc1[N+](=O)[O-])C(=O)OCC(=O)N(C(C)C)C(C)C` (centres undefined) reads -2.59%; that for `O=C(/C=C/c1ccc(Cl)cc1)N1CCN(c2ccccc2[N+](=O)[O-])CC1`, -15%; that for `COc1ccc(CCN(C(=O)COc2ccccc2)c2nc(-c3ccccc3)cs2)cc1OC`, -5.33%.
Regarding `CC1CN(S(=O)(=O)c2ccc(C(=O)NN3CCN(C)CC3)cc2)CC(C)O1` (centres undefined), the activity change, negative = inhibition was -9.75%.
The same measure, in the same setting: the result for `Cc1ccc(NC(=S)NCc2ccccc2Cl)c(C)c1` reads -27.2%.
As to `COC(=O)c1sccc1NC(=O)COc1ccc(Cl)cc1`, the activity change, negative = inhibition was -12%.
Same read-out and setting: the result for `CCOC(=O)CC(NC(=O)C1c2ccccc2Oc2ccccc21)c1ccc(C)cc1` (centres undefined) reads 6.16%.
Same read-out and setting: for `Cc1ccc(Cc2c(C)nc3nc(SCC(=O)NCCN4CCOCC4)nn3c2C)cc1` the value was -11.4%.
Regarding `CN(C)S(=O)(=O)c1cc(NC(=O)CN2C(=O)NC3(CCCc4ccccc43)C2=O)ccc1Cl` (centres undefined), the activity change, negative = inhibition is -12.7%.
Consider `N#Cc1ccsc1NC(=O)CN1CCN(S(=O)(=O)c2cc(Cl)ccc2Cl)CC1`, for which the activity change, negative = inhibition is -24.3%.
As for `O=C(Cn1[nH]c(=O)c2ccccc2c1=O)Nc1cccc(-c2nnc3n2CCCCC3)c1`, the Potency was 14.1 µM (active).
For `CCc1nnc(NS(=O)(=O)c2ccc(N=Cc3c(C)[nH]n(-c4ccc(C)cc4)c3=O)cc2)s1`, the Potency was 25.1 µM (active).
As for `Cn1c(CO)cnc1SCc1ccccc1`, the activity change, negative = inhibition was 1.72%.
Take `Cc1ccc2c(CSc3nncs3)cc(=O)oc2c1`: the activity change, negative = inhibition is -18.3%.
Turning to `Cc1ccccc1-c1ccc(Nc2ccc(C(=O)N3CCOCC3)cc2)nn1`, the Potency was 22.4 µM (active).
For `c1nnc2c3c4c(sc3ncn12)CCC4`, the activity change, negative = inhibition is -16.5%.
As for `O=C(Nc1nc(-c2ccncc2)cs1)C1COc2ccccc2O1` (centres undefined), the Potency was 7.94 µM (active).
Regarding `O=[N+]([O-])c1cccc(C2=NCCS2)c1`, the activity change, negative = inhibition was -12.8%.
On the same count and under the same terms, for `COCCn1c(=NC(=O)c2ccccc2[N+](=O)[O-])sc2cc(S(C)(=O)=O)ccc21` the value was -11.2%; for `CC(=O)N1c2ccccc2N(Cc2ccc([N+](=O)[O-])cc2)C(=O)C1(C)C`, -6.13%; for `CCOC(=O)c1nnn(-c2nonc2-n2cccc2)c1CN1CCOCC1`, -13.3%.
Regarding `O=C1C=C(c2ccc(Cl)cc2)C(=O)N1Nc1ccccc1`, the Potency was 22.4 µM (active).
For the compound `Cc1ccc(S(=O)(=O)N2CCCC2C(=O)OCc2nc3sc(C)c(C)c3c(=O)[nH]2)cc1` (centres undefined), the activity change, negative = inhibition was -20.7%.
The same measure, in the same setting: for `Cc1ccc(S(=O)(=O)N(CC(=O)Nc2cccc([N+](=O)[O-])c2)Cc2ccc(Cl)cc2)cc1` the value was -3.74%; for `CN(C)c1ccc(C(CNC(=O)c2ccc(F)cc2)c2c[nH]c3ccccc23)cc1` (centres undefined), -5.43%.
The same measure, in the same setting: for `CCc1ccc(C2N3CC4([N+](=O)[O-])CN2CC([N+](=O)[O-])(C3)C4(C)C)cc1` (centres undefined) the value was 2.32%; for `Cc1cnc(NC(=O)CSc2c(Cl)cccc2Cl)s1`, -12.6%.
In the case of `c1nc(COc2nsnc2N2CCOCC2)cs1`, the Potency was 31.6 µM (active).
As for `COc1ccc([N+](=O)[O-])cc1NC(=O)C(C)OC(=O)C1c2ccccc2Oc2ccccc21` (centres undefined), the activity change, negative = inhibition is -5.7%.
The same measure, in the same setting: for `O=c1c2ccccc2c(-c2ccccc2)nn1Cc1ccccc1` the value was -16.5%; for `C#CCCCc1nc2ccccc2c(=O)n1N`, -10.2%.
Regarding `CCCCc1cc2c(s1)CCCC/C2=N/O`, the activity change, negative = inhibition is -24.8%.
On the same count and under the same terms, for `Cc1ccc(S(=O)(=O)N/N=C\c2cc3c(cc2[N+](=O)[O-])OCO3)cc1` the value was -28.1%; for `Cc1ccc(-n2c(C)cc(C(=O)CSc3nnc4ccccn34)c2C)cc1`, -16.1%.
Turning to `O=C(Nc1cccc2ncccc12)C(Cl)(Cl)Cl`, the activity change, negative = inhibition was -18.4%.
Turning to `O=C(CCC(=O)c1cccs1)NCc1ccccc1`, the Potency is 31.6 µM (active).
For the compound `Cc1[nH]n(-c2cccc(Cl)c2)c(=O)c1/C=N/n1c(C)nc2ccccc2c1=O`, the activity change, negative = inhibition was -20.7%.
Still for that read-out and setting: the result for `O=c1c2c(ncn1Cc1ccccc1)nc1n2CCC1` reads -17.9%; that for `C=CCN1C(=O)C(Cc2ccc(OCC)cc2)SC1=Nc1ccc(C(=O)O)cc1` (centres undefined), -8.9%.
For `Cc1ccc(/C=N/NC(=O)c2sccc2OCc2ccc(F)cc2)cc1`, the Potency is 31.6 µM (active).
For the compound `O=C(NCc1ccco1)C1(c2ccc(Cl)cc2)CCCC1`, the activity change, negative = inhibition is -8.03%.
Regarding `Cc1ccc(NC(=S)NC2CCCC2)cc1`, the activity change, negative = inhibition is -9.46%.
On the same count and under the same terms, for `CCOc1ccc2nc(NC(=O)c3cc([N+](=O)[O-])ccc3N3CCOCC3)sc2c1` the value was -5.12%.
For `Cc1ccc(NC(=O)N2CCC(c3nc4c(nnn4Cc4c(F)cccc4Cl)c(=O)[nH]3)CC2)cc1`, the Potency was 12.6 µM (active).
With `Cc1c(Cl)c([N+](=O)[O-])nn1CCCC(=O)NC(C)c1ccccc1` (centres undefined), the activity change, negative = inhibition is -2.71%.
On the same count and under the same terms, the result for `CC1CCCC(NC(=O)CSc2nccn2C)C1C` (centres undefined) reads -27.8%; that for `CC(C)OC(=O)c1cc(NC(=O)C2C3CCC(O3)C2C(=O)O)cc(C(=O)OC(C)C)c1` (centres undefined), -13.2%; that for `Cc1ccc(NC(=S)NC(=O)/C=C/c2ccc(Cl)cc2)cc1`, -18.9%.
In the case of `CCOC(=O)c1sc(NC(=O)CSc2ncccn2)c(C#N)c1C`, the activity change, negative = inhibition is -17.5%.
On the same count and under the same terms, for `CCOc1ccc(Oc2nc(C)cc(OC)n2)nn1` the value was -6.46%.
Turning to `Cc1ccc(NN=Nc2nc3c([nH]2)c(=O)n(C)c(=O)n3C)cc1`, the Potency is 22.4 µM (active).
Consider `CS(=O)(=O)Nc1ccc(C(=O)N2CCCC2)cc1`, for which the Potency is 20 µM (active).
With `c1ccc(-c2nnc3n2NC(c2ccc4c(c2)OCO4)S3)cc1` (centres undefined), the Potency is 14.1 µM (active).
For `CCCCCC(O)c1cccc(OCc2ccc3ccccc3n2)c1` (centres undefined), the Potency was 14.1 µM (active); the activity change, negative = inhibition is -26.2% and -5.68%.
Take `CCCN1CNC(=S)N(CCc2ccccc2)C1`: the activity change, negative = inhibition is 1.42%.
